Many of the other results were omitted from the sample, so hits are more common in it than they were.
Tgondii IFNg: blocks Toxoplasma gondii growth in the presence of IFN-gamma; 69,000 compounds, 3.8% hits; activity change, negative = inhibition, % (test concentration not listed); Toxoplasma gondii growth in IFN-gamma-treated host cells; hits give low values; AID 1259416; in the data active = activity change below about -70%, passing the limit was not always enough;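 also: host cells are HeLa cells infected with Toxoplasma gondii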
Large screens that a line does not name were inactive.

CCCCCCCCCCCCC/C=C/[C@@H](O)[C@@H](N)COP(=O)(O)OCC[N+](C)(C)C	none
CC(C)N1CCC2(CC1)C(=O)Nc1ccc(C(=O)NC3CC3)cc12	none
Fc1cc(F)c2c(c1)[C@H]1C=CC[C@H]1C(c1cccnc1)N2 (stereo partly specified)	Tgondii IFNg -74
CC(=O)O[C@@H]1C[C@@]2(C)[C@H](c3ccoc3)C[C@H]3O[C@]32[C@]2(C)C(=O)C(=O)C3C(C)(C)C(=O)C=C[C@]3(C)C12 (stereo partly specified)	Tgondii IFNg -83
CCN1CC2CCC1C2Oc1cccnc1 (stereo unspecified)	none
CN1CCC2(CC1)C(=O)Nc1ccc(C(=O)NC3CC3)cc12	none
COc1ccccc1CC(C)N(C)C(=O)CN1CCCN(C)CC1 (stereo unspecified)	none
COc1ccc(CNC(=O)c2cc3cccnc3n(Cc3ccc(F)cc3)c2=O)cc1	none
Cc1[nH]c2ccc(Cl)cc2c1C1=CCNCC1	none
O=C(NCCCN1CCOCC1)c1cc2cccnc2n(Cc2ccc(F)cc2)c1=O	none
O=C(NCCCc1ccccc1)c1cc2cccnc2n(Cc2ccccc2)c1=O	none
CN1CCOCC2(CCCNC2)C1 (stereo unspecified)	none
CC(=O)OC[C@]12CCC(C)=C[C@H]1O[C@@H]1[C@H](O)[C@@H](OC(C)=O)[C@@]2(C)[C@@]12CO2	Tgondii IFNg -81
CC1CN2CCC3=C(CCCC3)C2(C)C1 (stereo unspecified)	none
CCN1CC[C@@H]2C[C@H](C(=O)Nc3cccnc3)O[C@@H]2C1	none
C=CCOCc1cncc2c1CCN(Cc1cnn(C)c1)C2	none
CC(C)CNC(=O)c1cc2cccnc2n(Cc2ccccc2)c1=O	Tgondii IFNg -94
CC1(C)C(=O)[C@@H]2O[C@@H]2[C@@]2(C)C1C[C@@H](O)[C@]1(C)C2CC[C@@]2(C)[C@H](c3ccoc3)OC(=O)C3OC321 (stereo partly specified)	none
Cc1ccc(F)c(NC(=O)c2c(O)c3cccnc3n(Cc3ccccc3)c2=O)c1	none
COCCN1CC2(CCN(Cc3cc(C)on3)CC2)CC1COC (stereo unspecified)	none
CC(=O)Nc1ccc(Cc2ccc(NC(C)=O)cc2)cc1	none
C[C@H]1OC[C@@H](C[N+](C)(C)C)O1	none
COc1cc2c3cc1Oc1cc(ccc1O)C[C@@H]1c4c(cc(OC)c(O)c4Oc4ccc(cc4)C[C@H]3N(C)CC2)CCN1C	Tgondii IFNg -94
CCCc1cncnc1N1CCN2CCN(C)C(=O)C2C1 (stereo unspecified)	none
O=C(Nc1ccc(Oc2ccccc2)cc1)c1cc2cccnc2n(Cc2ccc(Cl)cc2)c1=O	none
CC(C)NC(C)C(=O)c1ccc2ccccc2c1 (stereo unspecified)	none
COc1cccc(CCNC(=O)c2cc3cccnc3n(Cc3ccc(Cl)cc3)c2=O)c1	none
O=C(Nc1cccc(Cl)c1)OC1CN2CCC1CC2 (stereo unspecified)	Tgondii IFNg -78
CCN1C[C@H]2COC[C@H](CC(=O)NCCc3ccccn3)[C@H]2C1	none
O=C(NCc1ccccc1)c1c(O)c2cccnc2n(Cc2ccccc2)c1=O	Tgondii IFNg -116
C=CCN1CC[C@H]2[C@@H]1CCN2C(=O)c1cc(C)on1	none
O=C(O)C[C@H]1CC[C@@H]2NC[C@H](O)COC[C@H]2O1	none
CC1(C)C(=O)C=C[C@@]2(C)C1C(=O)C(=O)[C@]1(C)C2CC[C@@]2(C)[C@H](c3ccoc3)C[C@H]3O[C@]321 (stereo partly specified)	Tgondii IFNg -79
COc1ccc2c(c1)C1(CCN(C(=O)c3cccc(NC(C)=O)c3)CC1)CC2CC(=O)O (stereo unspecified)	none
CC12CCC3C(CC=C4CC(O)CCC43C)C1C/C(=C\c1cccc(F)c1)C2=O (stereo unspecified)	none
CCCC[N+]1(C)[C@@H]2CC(OC(=O)[C@@H](CO)c3ccccc3)C[C@H]1[C@@H]1O[C@@H]12 (stereo partly specified)	none
COc1cc2c3cc1Oc1c(OC)c(OC)cc4c1[C@@H](Cc1cccc(c1)Oc1ccc(c(O)c1)C[C@@H]3N(C)CC2)N(C)CC4	none
CC(C)C(=O)N1CCCC2(CCCN2Cc2cccnc2)C1 (stereo unspecified)	none
Cc1cccc(CN2C[C@H]3CN(C(=O)c4cnccn4)C[C@@H]3C2)n1	none
Cc1cc(CN2CCO[C@@H]3[C@H]2CC[C@H]3OCC(C)C)no1	none
CCOc1ccc(NC(=O)c2cc3cccnc3n(Cc3ccc(Cl)cc3)c2=O)cc1	none
COP(=O)(OC)C(O)C(Cl)(Cl)Cl (stereo unspecified)	none
CCCCNC(=O)c1cc2cccnc2n(Cc2ccccc2)c1=O	none
Cc1ccc(CNC(=O)c2cc3cccnc3n(Cc3ccc(Cl)cc3)c2=O)cc1	none
O=C(NCc1ccc(Cl)cc1)c1cc2cccnc2n(Cc2ccccc2)c1=O	none
COc1ccc2c(c1)C1(CCN(C(=O)c3ccc4c(c3)OCCO4)CC1)CC2CC(=O)O (stereo unspecified)	none
O=C(c1cccc(Cl)c1)C1CCCN(C2CCCCC2)C1 (stereo unspecified)	none
O=C1CCC2(O)C3Cc4ccc(O)c5c4C2(CCN3CC2CC2)C1O5 (stereo unspecified)	none
COc1ccc(NC(=O)c2cc3cccnc3n(Cc3ccc(Cl)cc3)c2=O)cc1	none
CCN1CC[C@H]2OCC[C@@H](C(=O)NCc3cccnc3)[C@@H]2C1	none
Cc1ccc(NC(=O)c2cc3cccnc3n(Cc3ccc(F)cc3)c2=O)cc1	none
COc1ccc(CNC(=O)c2cc3cccnc3n(Cc3ccc(Cl)cc3)c2=O)cc1	Tgondii IFNg -113

Source: PubChem BioAssay
